The list is not random: actives were taken first. Their share in the collection is about 9%.
BAZ2B block: inhibitors of human BAZ2B bromodomain | AlphaScreen BAZ2B-H3K14Ac peptide displacement | Potency, µM (top dose mostly 114 µM), without a hit: top-dose activity change, negative = inhibition, most hits filed as inhibitors | hit rate 4.4% among 360,000; further: on the % scale 0 is the no-effect control and ±100 the full control effect; nearly all actives have a fitted effect of over 60% in size
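Inhibition is scored as reduced AlphaScreen emission. The BAZ2B/b-H3(5-23)K14Ac complex (50 nM each) in PBS pH 7.4, 0.01% Tween-20 meets compound (up to 110 uM) for 30 min at RT before bead addition.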
JMJD2A Tudor inh: JMJD2A Tudor domain (human) inhibition | AlphaScreen JMJD2A-Tudor / H3K4me3 peptide binding | Potency, µM (series often up to 114 µM), for the others: at the top dose activity change, negative = inhibition, actives largely listed as inhibitors | hit rate 4.4% among 390,000 | AID 504339; further: on the % scale 0 is the no-effect control and ±100 the full control effect; nearly all actives have a fitted effect of over 50% in size
PLK1 PBD block: blocks phosphopeptide binding to human PLK1 polo-box domain. P53350. Plk1 PBD binding of FITC phosphopeptide, fluorescence polarization. Potency, µM, for inactives: max response, negative = inhibition, most hits filed as inhibitors. hit rate 2.8% among 360,000. AID 720504; further: series mostly up to about 57 µM; on the % scale 0 is the no-effect control and ±100 the full control effect; nearly all actives have a fitted effect of over 65% in size
ALOX12 inh: blocks human arachidonate 12S-lipoxygenase; purified 12hLO, xylenol orange hydroperoxide absorbance; Potency, µM (highest dose often 108 µM), for inactives: top-dose activity change, negative = inhibition, hits mostly inhibitors; hit rate 1.1% among 580,000; further: on the % scale 0 is the no-effect control and ±100 the full control effect
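Purified human 12hLO (150 nM final) in 25 mM Hepes, 0.01% Triton X-100, pH 7.0 was preincubated 15 min at room temperature with compound. Then 40 uM arachidonic acid was added, 30 min. Hydroperoxide was read by Fe-XO absorbance ratio 573/405 nm.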
G9a block: G9a (human) methyltransferase inhibition. G9a H3K9 monomethylation, AlphaScreen, 2 h. Potency, µM (series often up to 102 µM), inactives show at the top dose activity, negative = inhibition, hits mostly inhibitors. hit rate 8.8% among 350,000; further: on the % scale 0 is the no-effect control and ±100 the full control effect; nearly all actives have a fitted effect of over 75% in size
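Quantitative HTS format: methyltransferase activity on a biotin-tagged H3K9 peptide is measured by AlphaScreen, using a rabbit anti-monomethyl-H3K9 antibody with streptavidin donor and anti-IgG acceptor beads. Final levels are 20 nM enzyme, 500 nM peptide, 20 uM SAM; 2 h RT.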
HP1b chromo inh: HP1-beta chromodomain-methylated histone interaction inhibition | hit rate 0.56% among 390,000 | P83916 | Potency, µM (series often up to 114 µM), for the others: top-dose activity change, negative = inhibition, actives largely listed as inhibitors | AlphaScreen HP1-beta / biotin-H3K9me3 peptide binding | AID 540317; further: nearly all actives have a fitted effect of over 70% in size
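Compound inhibition of the preformed complex between 50 nM HP1-beta and 50 nM biotinylated H3K9me3 peptide was read by AlphaScreen. Buffer was PBS pH 7.4 with 0.01% Tween-20. Incubations ran 30 min at room temperature, with 10 ug/mL donor/acceptor beads.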
* = called active by the depositor; ? = inconclusive; · = not tested or not shown; ! = not active in a repeat; [ ] = another dose, or the depositor's remark. The call rests on the fitted dose curve; in most records, active means well fitted curve in the direction sought with a large enough effect; inconclusive means small, poorly fitted or top-dose-only effect, or another doubt; inactive means no such curve, though single readings can be large; an effect the other way counts as inactive or inconclusive. Potency means the concentration at half of the fitted maximal effect.

SMILES	BAZ2B block	JMJD2A Tudor inh	PLK1 PBD block	ALOX12 inh	G9a block	HP1b chromo inh
O=C(CSc1nnc(-c2cc3ccccc3cc2O)n1Cc1ccco1)N1CCc2ccccc2C1	-25%	-29%	-19%	13%	?	23%
CCCCCn1c(=S)[nH]c2ncccc2c1=O	10%	-6%	-5%	-7%	20%[2.33 µM]	39%
N#C/C(=C\c1ccc(N2CCOCC2)o1)C(=O)Nc1ccc(O)cc1	?	-25%	105%	-39%	40µM*	-15%
CC1CN(S(=O)(=O)c2cccc(C(=O)NCCC3=CCCCC3)c2)CC(C)O1 (configuration not stated)	12%	-13%	-3%	0%	19%[0.501 µM]	4%
Fc1ccc(Cn2nnnc2C(c2ccc(Cl)cc2)N2CCSCC2)cc1 (configuration not stated)	-1%	56µM*	-6%	?	50µM*	4%
Cc1nnc(NC(=O)CSc2nnc(-c3ccoc3C)n2CC(C)C)s1	63%	50µM*	27µM*	38%	26%[12.7 µM]	-6%
COC(=O)c1[nH]c2cc(OC)ccc2c1N=CN(C)C	-3%	-15%	-14%	14%	40µM*	30%
CSc1nsc(/C=C/Nc2cccc(Cl)c2)c1C#N	?	?	-7%	?	10µM*	-12%
N#C/C(C(N)=O)=c1/ccc2c(c1)N1C3=C(CCCC3)CC3CCCCC31N=2 (configuration not stated)	3.5µM*	6.3µM*	-21%	7%	4µM*	10µM*
O=C1CCN(C(=O)c2cccnc2)CCCC(C(=O)NCCc2ccccc2)CCN1 (configuration not stated)	·	·	·	14%	·	·
Cc1ccc(OC(=O)c2ccccc2P(=O)(O)O)cc1	?	-23%	-2%	?	?	16%
COC(=O)c1ccccc1OCCCN(C)C	79µM*	89µM*	-9%	-12%	8.9µM*	?
COc1ccc(-c2ccnc(N[C@H]3CO[C@H]4[C@@H]3OC[C@@H]4NC(=O)c3ccc4c(c3)OCO4)n2)cc1	·	·	·	9%	·	·
CC(=O)c1ccc(S(=O)(=O)Nc2cccc(-c3ccc(N4CCCCC4)nn3)c2)cc1	-11%	-27%	·	-19%	11%[59 µM]	6%[57 µM]
Cc1ccc2oc(C(=O)N(Cc3ccncc3)CC3CCCO3)c(C)c2c1 (configuration not stated)	-19%	-9%	-9%	6%	?	24%
CN1CCN(CCC(=O)N/N=C/c2ccccn2)CC1	?	7.9µM*	-1%	-3%	1.3µM*	7%
COc1ccc(OC)c(C2C=C(C34CC5CC(CC(C5)C3)C4)NC(=S)N2)c1 (configuration not stated)	32µM*	?	-15%	32µM*	?	?
CCN(CC)CCOC(=O)C(c1ccccc1)c1ccccc1	?	-6%	-5%	?	9%[59 µM]	24%
O=C(Cn1nc2c(cc1=O)CCCCC2)Nc1ccccn1	·	·	·	28%	·	·
CCc1cccc(NC(=O)c2ccc(Cn3c(=O)[nH]c4ccsc4c3=O)cc2)c1	?	?	-12%	?	?	17%
Clc1ccc(-n2ncc3c(NCCCn4ccnc4)ncnc32)cc1	-33%	-24%	-7%	?	25µM*	17%
c1ccc(-c2ccc3c(n2)CCCN3Cc2ccccn2)cc1	·	·	·	-12%	·	·
COc1cc(NC(=S)NCCCN2CCOCC2)cc(OC)c1OC	-8%	-9%	-11%	-9%	1%	20%
COc1cc(CNc2ccc3[nH]c(=O)[nH]c3c2)cc(Br)c1OCc1ccccc1F	3%	-5%	5%	0%	-29%	20%
C=C(C)C(O)CC/C(C)=C/Cc1c(O)ccc(C(=O)/C=C/c2ccc(O)cc2)c1O (configuration not stated)	·	?	6%	?	·	-27%
SMILES	BAZ2B block	JMJD2A Tudor inh	PLK1 PBD block	ALOX12 inh	G9a block	HP1b chromo inh
C/C(=N\NS(=O)(=O)c1ccc([N+](=O)[O-])cc1)c1ccc(NC(=O)c2ccco2)cc1	-10%	-11%	-9%	-17%	35µM*	12%
Cc1cc(C)c(C)c(S(=O)(=O)N2CCC(C(=O)N3CCN(c4ccc(F)cc4)CC3)CC2)c1C	·	-21%	-3%	3%	·	6%[57 µM]
Cc1cccc(NS(=O)(=O)c2ccc(C)c(C(=O)NNC(=O)c3csc(N4CCOCC4)n3)c2)c1	·	-23%	-3%	406%	·	26%
COC(=O)c1c(NC(=O)CN2CCN(c3ccccc3OC)CC2)c2cc(C)ccc2n1C	-6%	-16%	-3%	-16%	-47%	22%
COc1ccc(Cl)cc1C(=O)C1CCCN(Cc2cnc(N3CCOCC3)s2)C1 (configuration not stated)	-31%	14µM*	13µM*	0%	-25%	?
CC1CNCCN1S(=O)(=O)c1cccc2cnccc12 (configuration not stated)	?	-28%	-14%	?	11µM*!	33%
CN(CC(=O)Nc1c(Cl)cccc1Cl)C(=O)CCC(=O)c1ccccc1	2%	-1%	-7%	2%	50µM*	35%
CCc1cc(C(c2ccccc2OC)N2CCN(C)CC2)c(NC(=O)c2ccco2)s1 (configuration not stated)	·	·	·	40µM*	·	·
Cc1cc(C(=O)COC(=O)C2=NNC(=O)CC2)c(C)n1-c1ccc(OC(F)F)cc1	-7%	?	-6%	?	50µM*	-14%
CC1(CCBr)C(=O)N(c2ccccc2)c2ccccc21 (configuration not stated)	-37%	17%	1%	-20%	-1%[0.501 µM]	63%
O=C(Nc1cccc(Cl)c1)N1Cc2ccccc2Oc2ncccc21	-16%	-8%	·	-7%	-5%[59 µM]	20%
CNC(=O)CN(C1CCCCC1)S(=O)(=O)c1ccc(OC)c(Cl)c1	4%	-6%	-7%	25%	50µM*	9%
COc1nccnc1NS(=O)(=O)c1ccc(NC(=S)NC(=O)c2cccnc2)cc1	?	-13%	-5%	-24%	50µM*	8%
O=C(CSc1n[nH]c(-c2cccnc2)n1)Nc1ccccc1	11%	-5%	-1%	0%	12%[59 µM]	53%
CCc1cc(=O)oc2cc(OCC(=O)NCCCN3CCCC3=O)ccc12	-32%	-2%	-8%	10%	57%	54%
OC(c1ccccc1)c1nc(-c2cccc(F)c2)cs1 (configuration not stated)	·	·	-11%	?	·	·
COc1cc(N2CCCC2)c(OC)cc1/C=C1/NC(=S)NC1=O	?	-34%	23%	?	22µM*	-28%
C[C@@H]1CN(C(=O)c2ccc3c(c2)CCC3)C[C@]1(C)O	·	·	·	4%	·	·
Cc1ccc(-c2nc3ccccc3c(=O)n2N)cc1	-20%	4%	4%	23%	8%	37%
Cc1ccc(C(c2sc3ncnn3c2O)N2CCCCC2)cc1 (configuration not stated)	10%	-19%	-14%	22%	14%[59 µM]	23%
